Source: PubChem BioAssay
A selection: hits, their analogues and other compounds. The true share with any hit is near 3.3%.
14-3-3 Bad PPI: disrupts binding of bovine 14-3-3 zeta to phospho-Bad peptide | TR-FRET 14-3-3zeta/Dy647-pBad peptide displacement, 1 h | inhibition, % at 21.7 µM | hit rate 0.71% among 220,000;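 active = inhibition above about 70%, limit read from the data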;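 note: 0% = full 14-3-3 plus peptide FRET controls and 100% = background without 14-3-3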
eIF4E-4G inh: blocks eIF4E binding to eIF4G; P63073+Q04637; inhibition, % at 21.7 µM; TR-FRET eIF4E-eIF4GI(517-606) binding, 2 h; hit rate 0.37% among 220,000;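 note: 0% = full FRET control wells and 100% = background wells lacking eIF4GI fragment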
p47phox inh: blocks human p47phox regulatory protein of NADPH oxidases; P14598; p47phox/p22phox peptide binding, fluorescence polarization, 2 h; inhibition, % at 24.7 µM; hit rate 0.53% among 220,000;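 note: 0% = p47phox with labelled peptide and 100% = labelled peptide alone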
Target sequence (P14598 whole entry, looked up): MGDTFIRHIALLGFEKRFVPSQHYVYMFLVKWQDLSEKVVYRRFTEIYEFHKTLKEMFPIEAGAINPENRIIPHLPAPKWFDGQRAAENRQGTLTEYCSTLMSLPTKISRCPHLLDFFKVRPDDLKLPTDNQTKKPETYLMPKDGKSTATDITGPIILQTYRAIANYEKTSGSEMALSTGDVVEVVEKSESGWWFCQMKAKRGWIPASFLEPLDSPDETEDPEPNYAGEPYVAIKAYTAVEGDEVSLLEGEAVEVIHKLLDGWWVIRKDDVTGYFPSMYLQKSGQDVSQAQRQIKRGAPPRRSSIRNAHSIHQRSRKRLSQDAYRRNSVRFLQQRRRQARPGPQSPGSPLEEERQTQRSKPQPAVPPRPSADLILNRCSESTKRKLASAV
Mcl-1 Bim block: human Bim-Mcl-1 interaction inhibition; Q07820; Bead-based flow cytometry, Bim peptide-Mcl-1 binding; inhibition, % at 10 µM; hit rate 0.1% among 190,000; AID 1009; in the data active = inhibition above about 40%;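 note: 0% = no compound tracer wells and 100% = peptide blocker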
Mcl1 Bid PPI: Mcl-1/Bid interaction inhibition. inhibition, % at 21.7 µM. TR-FRET Mcl-1/Bid-Dy647 peptide binding, 1536-well. hit rate 0.97% among 220,000. Q07820;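 active = compounds that cut the binding signal by more than half at the single screening dose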;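 note: His-tagged Mcl-1 with europium anti-His antibody binding Bid BH3 peptide; 0% = Mcl-1 plus peptide wells and 100% = peptide-only wells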
Mcl1-Noxa inh: disrupts binding of human Mcl-1 to Noxa peptide; Q07820; TR-FRET Mcl-1/Noxa peptide binding, 2 h; inhibition, % at 21.7 µM; hit rate 1.5% among 220,000;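 active = compounds that cut the protein-peptide binding signal by more than 50% relative to plate controls in a single-dose test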;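 note: His-tagged Mcl-1 with rhodamine Noxa BH3 peptide and terbium anti-His antibody; 0% = Mcl-1 plus Noxa peptide wells and 100% = peptide-only wells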
* marks the source's active call; other numbers are inactive results; [ ] = another dose, or the depositor's remark.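 Rule for the calls, unless noted: active = inhibition above about 30% (limit read from the data); inactive = the rest.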

For O=C(N/N=C(\Cc1ncc[nH]1)c1ccccc1)c1cccnc1 the results were 14-3-3 Bad PPI -19, eIF4E-4G inh 2, p47phox inh -7, Mcl-1 Bim block -1, Mcl1 Bid PPI -83 and Mcl1-Noxa inh -17.
`CCCCNC(=O)C1CCN(C/C(C)=C/c2ccccc2)CC1` gave 14-3-3 Bad PPI 71*, eIF4E-4G inh -2, p47phox inh -7, Mcl-1 Bim block 0, Mcl1 Bid PPI 14 and Mcl1-Noxa inh 12.
CS(=O)(=O)N1CCCC(C(=O)NCCc2ccc(Cl)cc2)C1 (centres undefined) was read as 14-3-3 Bad PPI -3, eIF4E-4G inh 3, p47phox inh -1, Mcl-1 Bim block -4, Mcl1 Bid PPI -32 and Mcl1-Noxa inh 18.
`O=C(CNc1ccccc1)NNC1=NCCC1` gave 14-3-3 Bad PPI 89*, eIF4E-4G inh 0, p47phox inh -6, Mcl-1 Bim block -5, Mcl1 Bid PPI -13 and Mcl1-Noxa inh 13.
`CSc1ccc(S(=O)(=O)Nc2ccc(OCC(=O)N3CCOCC3)cc2)cc1` gave 14-3-3 Bad PPI -2, eIF4E-4G inh 2, p47phox inh 4, Mcl-1 Bim block -4, Mcl1 Bid PPI -52 and Mcl1-Noxa inh 11.
For N#C/C(=C\c1ccc([N+](=O)[O-])o1)c1nc2ccccc2[nH]1 the results were 14-3-3 Bad PPI 25, eIF4E-4G inh -6, p47phox inh -29, Mcl-1 Bim block 0, Mcl1 Bid PPI -20 and Mcl1-Noxa inh 39.
CC(C)(C)C(=O)N/C(N)=N/c1nc2ccccc2o1 was read as 14-3-3 Bad PPI -15, eIF4E-4G inh -3, p47phox inh -4, Mcl1 Bid PPI -7 and Mcl1-Noxa inh 9.
For Cc1ccc(-n2sc3ccccc3c2=O)cc1S(=O)(=O)N1CCCCC1 the results were 14-3-3 Bad PPI 50, eIF4E-4G inh 32*, p47phox inh 85*, Mcl-1 Bim block -1, Mcl1 Bid PPI -12 and Mcl1-Noxa inh 54*.
`Cc1cc(N)ccc1-n1c(C)ccc1C` gave 14-3-3 Bad PPI -7, eIF4E-4G inh -5, p47phox inh -6, Mcl-1 Bim block 0, Mcl1 Bid PPI -204 and Mcl1-Noxa inh 26.
For CC(C)(C)c1ccc(C(=O)Nc2ccc(CN3CCS(=O)(=O)CC3)cc2)cc1 the results were 14-3-3 Bad PPI -1, eIF4E-4G inh -4, p47phox inh -4, Mcl1 Bid PPI -7 and Mcl1-Noxa inh 9.
Screening Cc1cc(C)c2nc(-c3ccccn3)cc(C(=O)Nc3ccc(S(=O)(=O)Nc4onc(C)c4C)cc3)c2c1 returned 14-3-3 Bad PPI 15, eIF4E-4G inh 22, p47phox inh -16, Mcl-1 Bim block 4, Mcl1 Bid PPI -7 and Mcl1-Noxa inh 79*.
For NC(=O)C1CCN(C2=C(Cl)C(=O)c3ccccc3C2=O)CC1 the results were 14-3-3 Bad PPI 7, eIF4E-4G inh 18, p47phox inh 7, Mcl-1 Bim block 16, Mcl1 Bid PPI 27 and Mcl1-Noxa inh 88*.
Screening O=C(COC(=O)CCN=C1NS(=O)(=O)c2ccccc21)NC1CCCCCCC1 returned 14-3-3 Bad PPI 3, eIF4E-4G inh -3, p47phox inh -13, Mcl1 Bid PPI -24 and Mcl1-Noxa inh -13.
For CS(=O)(=O)c1cnc(-c2cccnc2)nc1N the results were 14-3-3 Bad PPI 3, eIF4E-4G inh 6, p47phox inh -8, Mcl-1 Bim block 0, Mcl1 Bid PPI 10 and Mcl1-Noxa inh 15.
Cc1ccc(C(=O)N/N=C/c2ccc(-c3ccccc3[N+](=O)[O-])o2)cn1 was read as 14-3-3 Bad PPI 5, eIF4E-4G inh 0, p47phox inh -17, Mcl-1 Bim block 0, Mcl1 Bid PPI -30 and Mcl1-Noxa inh 19.
CN1CCN(NC(=O)c2cccc(Br)c2)CC1 was read as 14-3-3 Bad PPI -8, eIF4E-4G inh 0, p47phox inh 0, Mcl-1 Bim block 0, Mcl1 Bid PPI -16 and Mcl1-Noxa inh 18.
